This is part of a sample that, as a whole, favours compounds with a hit. Of some 79,000 tested, about 15% had one in any assay. The source made the active and inactive calls. Cut-off read from the data, not from the text of the source: active = growth inhibition above about 70%; inactive = the rest.

Experimental findings from PubChem BioAssay (NCI) are described below.

A short description of the assay: NCI Yeast Anticancer Drug Screen. Data for the mlh1 strain (AID 171).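 Note: 0% = growth of vehicle-treated control cultures of the same strain.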 Particulars: S. cerevisiae mlh1 strain growth inhibition, stronger effect = higher value. As to the method: Growth inhibition of yeast strains with defined genetic alterations is measured as a screen for potential anti-cancer activity. Selected strains with alterations in DNA damage repair or cell cycle control were exposed to compounds and growth inhibition was measured relative to vehicle treated controls. The strain used in this assay is mlh1

As for `COc1ccc(/C=C2\NC(=S)N(/C=C3\C(=O)Oc4ccccc4C3=O)C2=O)cc1`, the growth inhibition by setting is: (at 1.2 µM) -1% (inactive); (at 3.7 µM) 1% (inactive); (at 11.0 µM) 1% (inactive); (at 33.0 µM) 9% (inactive); (at 100.0 µM) 25% (inactive).

As to `CCCCNC1CCC2(SCCS2)c2[nH]c3ccccc3c21` (stereo not given), the growth inhibition is 5% (inactive) (at 1.2 µM); -2% (inactive) (at 3.7 µM); 4% (inactive) (at 11.0 µM); -1% (inactive) (at 33.0 µM); 6% (inactive) (at 100.0 µM).

On to `COc1ccc([N+](=O)[O-])c2c(NCCCN(C)C)c3ccccc3nc12`, for which the growth inhibition (at 1.2 µM) was 0% (inactive); the growth inhibition (at 3.7 µM) is 2% (inactive); the growth inhibition (at 11.0 µM) was 4% (inactive); the growth inhibition (at 33.0 µM) was 19% (inactive); the growth inhibition (at 100.0 µM) was 45% (inactive).

Regarding `CCC1(OC(=O)CN2CCN(CCO)CC2)C(=O)OCc2c1cc1n(c2=O)Cc2cc3ccccc3nc2-1` (stereo not given), the growth inhibition reads like this: (at 1.2 µM) 1% (inactive); (at 3.7 µM) -5% (inactive); (at 11.0 µM) -12% (inactive); (at 33.0 µM) -20% (inactive); (at 100.0 µM) -13% (inactive).

For `O=C1OC(C2=CC(=O)c3ccccc3C2=O)C(Cl)=C1Cl` (stereo not given), the growth inhibition was -2% (inactive) (at 1.2 µM); 3% (inactive) (at 3.7 µM); 6% (inactive) (at 11.0 µM); 22% (inactive) (at 33.0 µM); 13% (inactive) (at 100.0 µM).

In the case of `O=C(C[n+]1ccc2ccccc2c1)c1ccc2ccccc2c1`, the growth inhibition was -15% (inactive) (at 1.2 µM); -30% (inactive) (at 3.7 µM); -36% (inactive) (at 11.0 µM); -22% (inactive) (at 33.0 µM); 97% (active) (at 100.0 µM).

Turning to `Cc1nc2ccccc2nc1NNc1ccccc1`, the growth inhibition (at 1.2 µM) was 1% (inactive); the growth inhibition (at 3.7 µM) is -4% (inactive); the growth inhibition (at 11.0 µM) is 7% (inactive); the growth inhibition (at 33.0 µM) was 30% (inactive); the growth inhibition (at 100.0 µM) is 41% (inactive).

With `O=[N+]([O-])c1ccc(N/N=C/Cc2ccccc2)c([N+](=O)[O-])c1`, the growth inhibition (at 1.2 µM) was -4% (inactive); the growth inhibition (at 3.7 µM) is -5% (inactive); the growth inhibition (at 11.0 µM) was 0% (inactive); the growth inhibition (at 33.0 µM) was 6% (inactive); the growth inhibition (at 100.0 µM) was 11% (inactive).
